In all, about 25,000 sequences were measured (“ln(normalized median fluorescence intensity)”: median about 6.7, highest 2% from about 10 on). What follows is part of a selection rich in the highest values, with near analogues and random picks from the rest.
The sequences below were run on PfHDP1 homeodomain (GST-tagged) (assay: gcPBM binding intensity (ln(normalized median fluorescence intensity)); higher = stronger DNA binding).
Summary of the method: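 An Agilent 4 × 180k array of primer-extended double-stranded 36-bp intergenic genomic probes, with negative controls, was incubated for 1 h with GST-tagged P. falciparum DNA-binding domains expressed in E. coli. Alexa488 anti-GST antibody detected bound protein, scanned at 488 nm. Binding intensity is the highest Masliner-normalised natural-log median intensity across replicate spots of either probe orientation.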

Sequence	gcPBM binding intensity (ln)
GTTTATGTTAAACCATGTACTTAATATTTTATTCTT [XGTACX_site3761]	6.29
GAAATTAAATGACATACACACTATATTATAGATTTT [CACACA_site7468]	6.23
TTTTTCATAAGAAGCACACAAAAAATGATAGAGAAT [CACACA_site1417]	7.39
TTTTTATGGACTATGGTGCATTATATATAAATGAAA [GTGCAC_site9557]	10.3
TCATAACAACTTTGTGTGCACATAAAACATGTATAT	11
TCTAGGAAAAATTATAGTACACAAAAATATATATAT [XGTACX_site4136]	7.95
TGCATAAATTTATGCACACATAAAAAAAAAAAAAAA [CACACA_site2923]	10.4
GAAAAATTAATAAATAAACACACATATATATATATA [CACACA_site8835]	9.29
TACATATAATATATTGCACACGTCAGAATAATATAG [CACACA_site1744]	10.3
AAAGGAAAAAAAAGCACACACAATATTACTTGAAAT [CACACA_site2588]	6.9
TAAAGGAAATAAAAAACATGCAAATATGAAATATAT [TGCATGCA_site745]	6.74
TTTTATTTCTTTGCACCATTTTAAATACAAACAAAT [CACACA_negctrl_site1553]	11
TTTTTTATTCTTTTTGCACACAGGAAATTTACAGAT [CACACA_site1090]	10.6
AATATTATTTATATTTGTACACAGTAATATAAAATA [XGTACX_site4884]	6.25
GTGCAAAATATTTTTACACACAAATTTTTACAACAG [CACACA_site3357]	8.07
AGGGAATATTTTTATGCATGTGCTTACACATTACAA [TGCATGCA_site830]	6.83
TGCACAAAGTTATGCACACACCTAAAATTAATTTTT [CACACA_site7385]	10.5
AAAGTAAATTTAAGCACACACAACGAATTTTTATAC [CACACA_site1959]	6.84
GTTATATGAACTTATATACACACCATTTTTGTAAAT [CACACA_site695]	6.69
TAATAAATCAAATGCACACACACAAAAAAAAAAAAA [CACACA_site161]	10
TTTTTCCCCCTTTTTTTGATTTTTATCTTAATTCTA [TGCATGCA_negctrl_site287]	5.85

Sequence	gcPBM binding intensity (ln)
ATAAAATAATCTTATGCACACCAAAAATTTATATAA [CACACA_site8332]	10.4
AACGGGGGTAGTTTTATGCACACGTTTATTAATGCT [CACACA_site3173]	9.56
AAAAAAAAAAAAAAAAGTACAAAAATATATATGCAT [XGTACX_site8392]	6.48
AAATATATCATACAAAGTACTTGGAATTAATATATA [XGTACX_site8907]	6.3
ATCAAACAAAAAATAAAAAAATGCGACATGTGTACA [TGCATGCA_negctrl_site164]	7.34
ATAAAATATATATGCACACACATATATATTTCATAC [CACACA_site3547]	10.2
ATATTTTACATATTTGCACACATATATTTAAATACA [CACACA_site4628]	10.3
TATTTATTTTTTTGCACACATATTTTACATTTTAAT [CACACA_site3181]	10.8
AGATATATAAATATTACACACTATATATCTATTTAT [CACACA_site6466]	6.64
ATAAAAATCAAAAAAAATACATAATAGTAATAATAA [GTGCAC_negctrl_site481]	6.42
TTATATGTATTTCTTTGTACACATTTTTATATATAT [XGTACX_site1462]	7.16
TTTCATTTGTCGTTATGTACTTATTAAATATTATTA [XGTACX_site7709]	6.92
AAAAAAAAAAAAAAATGTACATATTAAGTATAATTA [XGTACX_site4616]	6.23
TTAATTATTATATAAGTGCAATAATAAAAAGTTGTA [GTGCAC_site9552]	9.36
TATGTCAATTTTCATACATGCGCATAATCTTTATTT [TGCATGCA_site807]	7.53
AAAAAAGAATTGTGCACACACAAAAAATGTTCATAA [CACACA_site1103]	10.3
AATAGCTAGCTGTGCACACAAACATATTTTCCAAAT [CACACA_site880]	10.3
ACATCATAAAATTTATGTACACATTTTTAATTATAC [XGTACX_site7759]	6.51
AAAAAAAAAGTATATATATATTTAAGGAATTCTCTC [GTGCAC_negctrl_site454]	6.33
ATTATTACATATAATGCATGTGCATATATTTTTATA [TGCATGCA_site701]	11
TTTATAGTTTTTAATAGTACACATATTTTTAAGTAT [XGTACX_site5498]	6.38

Sequence	gcPBM binding intensity (ln)
TATGTTATATAATATTGTACACAAAATGGTTTCTAT [XGTACX_site7686]	6.73
TATAAAATAAATTGTGCACACATATTTATAAATATG [CACACA_site2330]	10.5
TCTAATTATCACATTGCACACACATTTCCTTTTACA [CACACA_site9140]	9.66
ATATATATATGTAATAGTACATATGATAGTTTGTCA [XGTACX_site1545]	8.51
CATCAATGCTAATTATGTACTTACATAAATAACCCT [XGTACX_site968]	6.52
ATTTATATGAAAATATGTACTTATATAAATTTATTT [XGTACX_site53]	6.23
AAACAATTATTATATTGTACATATATTACATTATTA [XGTACX_site1089]	6.23
TTTTCTATAAGATTTGCACACAACTTATTCTATTAA [CACACA_site3752]	10.6
AATATAATATAATGCACACATAAAACAAAAAAAAAA [CACACA_site3012]	10.2
ATGACTCTCAAGTTTGCACACATTTATATTTTTTAA [CACACA_site2605]	10.5
TTTACATTTATGTGCACACATTCCATTTGAAAGTAA [CACACA_site1953]	10.9
TTATAAAAATAATATCGTACAAATGACATAGATGAA [XGTACX_site2570]	6.6
ATAAAAAAATAAAACACACACATATAGATTATAGAT [CACACA_site7343]	7
ATATCTATAATAAATACACACATTTATATAGATAAA [CACACA_site7518]	6.38
CTATTTAAAATTTGAACACACATTATTTATTTTAAA [CACACA_site3114]	6.41
TACGTAAATTCTAATACACACTATAGGATATTCTGC [CACACA_site7248]	6.41
TGTGCACATAATTAGTGTACATTTTTTATTTAGACA [XGTACX_site317]	10.1
CATATATATTTGTTCACACACACACTAATAAAAAAA [CACACA_site8787]	6.85
TTGATGTATACAATGTAGATTATTTAATATTTCAAT [GTGCAC_negctrl_site203]	6.12
TTTAGTTCATACTATGCACACTACGTATATTTTTAA [CACACA_site5484]	8.95
ATTATTCTATATGAAACATGCATACATTTGTATTTT [TGCATGCA_site823]	6.53
